Records with an inconclusive call do not appear. Values without a mark were called inactive. Active and inactive are the calls of the source.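 How the source made its calls: active means cell viability at or below a set limit in both duplicate runs, the limit being the all-compound median minus 4 SD (cut at about 23% in these data, passing the limit was not always enough); inconclusive means no clear call, values can overlap the other calls; inactive means the rest.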
Assay: growth suppression of beta-catenin knockout HCT116, pilot screen, human colon tumor cells (AID 823);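 further: 0% = wells killed by 20 µM Hyamine and 100% = untreated DMSO cell wells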
Settings: CellTiter-Glo, 60 h, at 10 µM, stronger effect = lower value

Point of comparison: `Cc1cc(-c2nnco2)c(C)n1-c1ccc(F)cc1`, viability 84.2%. Against it:
- O=C(Cn1cc2c(n1)CCCC2)N1CCOCC1 — higher, 99.4%
- CCOc1ccc(-c2nnc3ccc(SCC(=O)N4CCCCC4)nn23)cc1 — higher, 110%
- O=C(NC1CCCCCCC1)c1c(O)c2ccccc2[nH]c1=O — higher, 91.6%
- COC(=O)C(C)Sc1nnc(Cc2cc(=O)[nH]c(=O)[nH]2)n1-c1ccc(OC)cc1 (stereo not given) — higher, 106%
- O=C(CCn1c(=O)oc2ccccc21)Nc1ccc2c(c1)OCCO2 — higher, 103%
- CCCOC(=O)C1=C(C)NC2=C(C(=O)C(C(=O)OC)C(C)C2)C1c1ccc(N(CC)CC)cc1 (stereo not given) — lower, 65.7%
- CC1CCc2nn(CC(=O)NCCCN3CCCC3=O)cc2C1 (stereo not given) — higher, 103%
- COc1ccc(C2C(C(=O)Nc3ccccc3OC)=C(C)Nc3ncnn32)cc1 (stereo not given) — higher, 99.2%
- COc1ccccc1NC(=O)CSc1nc2ncccc2[nH]1 — higher, 101%
- O=C(NCc1ccccc1Cl)c1cnc2n(c1=O)CCS2 — higher, 99.9%
- CCCS(=O)(=O)c1nc(S(=O)(=O)c2ccc(C)cc2)c(NCCCN2CCOCC2)s1 — higher, 91.8%
- CCOC(=O)C(C)Sc1ncnc2nc[nH]c12 (stereo not given) — higher, 98.8%
- O=C(CSc1ncccn1)NCCc1ccccc1 — higher, 96%
- CN1CCN(C(=O)c2ccc3c(c2)N(Cc2cccc(Cl)c2)C(=O)c2ccccc2S3=O)CC1 (stereo not given) — higher, 102%
- Cc1nc2sc(C(c3ccccc3)N3CCN(CCO)CC3)c(O)n2n1 (stereo not given) — higher, 106%
- CCOCCCNC(=O)C(c1ccc(Cl)cc1)N1CCN(c2ccccc2)CC1 (stereo not given) — higher, 87%
- CCn1c(CNC(=O)c2ccc(OC)cc2)nnc1SC — higher, 90.6%
- COc1ccc(C2C(C(=O)NCCN(C)C)c3ccccc3C(=O)N2C)cc1OC (stereo not given) — higher, 100%
- Cc1csc2nc(CNS(=O)(=O)c3ccc(-c4ccccc4)cc3)cn12 — higher, 90.2%
- Cc1nn(-c2ccccc2)c(C)c1C(=O)OCC(=O)Nc1ccc2c(c1)OCO2 — higher, 95.3%
- Cc1nc2ccccc2n1-c1ccccc1 — higher, 89.1%
- CCSc1nnc(-c2ccc(Cl)cc2Cl)o1 — lower, 83.5%
- COc1ccccc1N1CCN(C(=O)CCCCn2c(=O)[nH]c3ccsc3c2=O)CC1 — higher, 94%
- C=CCn1c(CSc2nc3ccccc3s2)nnc1SCC(=O)OCC — higher, 97.6%
- COc1ccc(-n2ncc3c(N4CCCCC4)ncnc32)cc1 — lower, 67.8%
- CCC(=O)NCc1nc2ccccc2n1Cc1ccccc1F — higher, 99.1%
- O=C(CCS(=O)CCC(=O)NCc1ccccc1)NCc1ccccc1 — higher, 97.9%
- COc1ccc(N2CCN(C(=O)C(Cc3ccccc3)n3cccc3)CC2)cc1 (stereo not given) — higher, 84.9%
- CCCC(=O)c1ccc(N2CCOCC2)c(F)c1 — higher, 98.7%
- Cc1ccccc1-n1c(Cn2c(=O)sc3ccccc32)nnc1SCC(=O)N1CCOCC1 — higher, 102%
- COc1ccc(OC)c2sc(NC(=O)c3ccc(Br)s3)nc12 — higher, 85.1%
- CCc1c(C)sc(NC(=O)c2cccs2)c1C(=O)OC(C)C — lower, 77.5%
- COc1ccc(C(=O)Nc2ccccc2C(=O)NCCCn2ccnc2)cc1 — higher, 95.1%
- CC(=O)Nc1ccc(C(=O)c2ccccc2)cc1 — higher, 95.4%
- O=C(NCCCN1CCC(Cc2ccccc2)CC1)C1CC(=O)N(C2CCCC2)C1 (stereo not given) — higher, 88.5%
- CC(C)(C)c1nc(CN2CCCCC2)cc(CN2CCCCC2)c1O — lower, 70.8%
- O=C1CCC(=O)N1CNc1cccnc1 — higher, 95.3%
- O=C(Cc1c(F)cccc1Cl)c1ccc(O)cc1O — higher, 99.8%

With `N=c1n(CCO)c2ccccc2n1CCOc1ccc(Cl)cc1Cl` the viability was 1.5% (active).

— PubChem BioAssay
